From PubChem BioAssay AID2734 (National Center for Advancing Translational Sciences (NCATS), 2010)
Results filed as inconclusive are left out. A number with no mark means an inactive call. Activity calls are given as the source filed them. The call rests on the fitted dose curve; in most records, active means well fitted inhibition curve with a large enough effect; inconclusive means small, poorly fitted or top-dose-only effect, or effect the other way; inactive means no such curve, though single readings can be large or run the other way.

Experiment: High Content Assay for Compounds that inhibit the Assembly of the Perinucleolar Compartment: DNA Intercalation/PicoGreen Displacement Assay
Conditions: fluorescence (intercalation counter-screen); series mostly up to 57.1 µM; activity change, negative = displacement: at the top concentration
Source text: High Content Assay for Compounds that inhibit the Assembly of the Perinucleolar Compartment
NIH Chemical Genomics Center [NCGC]
NIH Molecular Libraries Probe Centers Network [MLPCN]
Assay Submitter (PI): Sui Huang, Northwestern University, Feinberg School of Medicine, Cell and Molecular Biology, Chicago, Illinois.
The perinucleolar compartment (PNC) is a non-membrane-bound nuclear subdomain that is associated with but structurally distinct from the nucleolus. The PNC is a heritable trait, in which the number of PNCs per cell in daughter cells often mimics that of their mother cells. The PNC is heterogeneous in shape, is stable through interphase, disassembles during mitosis, and reassembles in early G1. The PNC is concentrated with newly synthesized RNA polymerase III (pol III) RNAs (MRP RNA, RNAse P H1 RNA, hY RNAs[hY1, 2, 5], Alu RNA, and SRP [7SL] RNA) and RNA binding proteins (nucleolin, PTB, CUG-BP, KSRP, Raver1, Raver2, and Rod).
Extensive in vitro studies have shown that the PNC is unique to tumor cells and preferentially forms in tumor cells derived from solid tissues. Examination of cancer cell lines from various origins and malignant capacities has shown that PNC prevalence correlates with the malignancy of tumors and has the potential to be developed as a pan-cancer prognostic marker.
Although the PNC is associated with a DNA locus and a handful of components have been identified, much remains to be investigated regarding the structure and function of the PNC and its mechanistic link to cancer. We have previously shown that PNC prevalence reduction is a valid strategy to identify compounds that can be used to study the structure and function of the PNC. It is necessary, however, to create a screening platform that is able to test a large number of compounds in an automated fashion. Here we report the development and robustness of an automated whole-cell phenotypic image-based screening assay that is capable of identifying such compounds.
Therefore, we conducted a DNA intercalation/displacement assay on the lead candidates in order to exclude compounds with this mechanism of action. PicoGreen is a DNA intercalator that becomes excitable at 488 nm and emits at 520 nm when bound to DNA. Compounds which displace the dye will decrease fluorescence intensity and were considered DNA intercalators/displacers. In order to rule out potential fluorescence artifacts, a measurement of compound plus DNA only was also calculated.
1. A supercoiled plasmid (pBR322) was diluted to 200 ng/ml in TE and 2 ul was dispensed into 1536 well black plates Multidrop Combi.(ThermoFisher).
2. Followup compounds dissolved in 100% DMSO were transferred using a pintool (23 nl).
3. Compounds were incubated in the presence of DNA for 30 minutes at room temperature.
4. A baseline signal was measured using an Envision PMT based plate reader using a 488 nm excitation filter and a 520 nm emission filter.
5. The PicoGreen dye (Invitrogen) was diluted in TE and 2 ul/well was dispensed to the 1536 well plate using a Multidrop Combi.
6. Plates were incubated at 37 C for 10 minutes prior to being read on the envision plate reader. 100 ng/ml of Propidium Iodide was used as the positive intercalation control.

Row | Structure (SMILES) | Potency | activity change, negative = displacement [%]
1 | O=C1C(=O)c2ccc(-c3ccccc3)cc2-c2ccccc21 | 4.47 µM (active) | 
2 | CC(=O)/C(C#N)=C1\NC(=O)C(Cc2ccc(C)c(C)c2)S1 (configuration not stated) |  | 13.5
3 | C/C(=N/OCO/N=C(/C)c1ccc(F)cc1)c1ccc(F)cc1 |  | 11.4
4 | CC(=O)Nc1ccc(S(=O)(=O)Oc2ccc3c(c2)C(C)=CC(C)(C)N3)cc1 |  | -2.67
5 | O=C(Nc1ccc(NC(=O)C2CC2)cn1)c1ccccc1Cl |  | -4.55
6 | Cc1cc(C)c(S(=O)(=O)/N=C2/C=C(Sc3ncn[nH]3)C(=O)c3ccccc32)cc1C | 12.6 µM (active) | 
7 | CCOC(=O)CSc1nc2c(sc3ccc([N+](=O)[O-])cc32)c(=O)n1Cc1ccco1 |  | 24.2
8 | CC(/C=C/c1ccccc1)=N/NC(=O)c1cc([N+](=O)[O-])cc([N+](=O)[O-])c1 |  | -6.33
9 | CCCNC1=C(N(C(C)=O)c2cccc(F)c2)C(=O)c2ccccc2C1=O |  | -5.87
10 | Nc1ccc2c(c1)C(=O)C(=O)c1ccccc1-2 | 12.6 µM (active) | 
11 | CCN(CC)c1ccc(N=Cc2ccccc2[N+](=O)[O-])cc1 | 3.16 µM (active) | 
12 | CSc1nc(-c2ccc(C)cc2)nc(C(Cl)Cl)n1 |  | 47.4
13 | Cc1ccccc1C(=O)NNC(=S)Nc1cccc(C(F)(F)F)c1 |  | 6.92
14 | Cc1cc(=O)[nH]c(N=N/C(=N/Nc2ccccc2C)c2ccccc2)n1 | 2 µM (active) | 
15 | O=c1[nH]cnc2c1C(c1ccccc1[N+](=O)[O-])c1c(nc[nH]c1=O)O2 |  | 6.43
16 | CCN(CC)C(=S)SSC(=S)N(CC)CC |  | 36
17 | CSc1nnc2c3ccccc3n(CCc3ccccc3)c2n1 |  | 27.3
18 | Cc1ccc(NC2=C/C(=N/S(=O)(=O)c3cccs3)c3ccccc3C2=O)cc1 | 3.55 µM (active) | 
19 | Cc1ccc(Cl)cc1N(CC(=O)N1CCCCCC1)S(C)(=O)=O |  | 9.65
20 | CCOC(=O)NC1(Nc2ccc(C)cc2)Oc2ccccc2O1 |  | 11.9
21 | O=C1C(Nc2ccccc2)=C/C(=N/S(=O)(=O)c2cccs2)c2ccccc21 | 2.82 µM (active) | 
22 | O=C1C(=Cc2cccs2)C(=O)c2ccccc21 |  | -20.6
23 | Nc1cccc(-c2nc3ccc(N)cc3s2)c1 |  | -8.75
24 | O=[N+]([O-])c1cc(/C=N/Nc2nc3ccccc3[nH]2)c(O)cc1O | 22.4 µM (active) | 
25 | COC(=O)c1ccc(CSc2ccccc2C)o1 |  | 8.83
26 | CCOC(=O)c1c(NC(=O)c2c(-c3ccccc3)noc2C)sc(C)c1-c1ccccc1 |  | 11.5
27 | O=C(Nc1cccnc1)c1cccs1 |  | 1.26
